This is an account of results in PubChem BioAssay (NCI).

Assay [1] in a line: NCI Yeast Anticancer Drug Screen. Data for the rad50 strain (AID 155).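 Note: 0% = growth of vehicle-only cultures of the same strain.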 As to conditions: S. cerevisiae rad50 strain growth inhibition; at 50.0 µM; hits give high values. In outline: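 DNA repair mutant yeast, compound exposure, growth read-out; inhibition is taken relative to vehicle.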
Assay [2] can be described thus: NCI Yeast Anticancer Drug Screen. Data for the mec2-1 strain (AID 157). The settings on record: S. cerevisiae mec2-1 strain, at 50.0 µM, hits give high values. In outline: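 mec2-1 yeast strain, carrying an alteration in DNA damage repair or cell cycle control, was exposed to compounds; growth inhibition was measured relative to vehicle-treated controls.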
Assay [3] can be described thus: NCI Yeast Anticancer Drug Screen. Data for the sgs1 mgt1 strain (AID 161).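 Note: 0% = growth of cultures given vehicle only.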 As to conditions: S. cerevisiae sgs1 mgt1 strain, at 50.0 µM, hits give high values. In outline: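 Compounds are added to genetically altered yeast, and growth is compared with cultures given vehicle alone to give percent inhibition.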
Assay [4] can be described thus: NCI Yeast Anticancer Drug Screen. Data for the cln2 rad14 strain (AID 165).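 Note: 0% = growth equal to vehicle treated cultures.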 The settings on record: S. cerevisiae cln2 rad14 strain, at 50.0 µM, hits give high values. The procedure, abridged: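 Yeast carrying cln2 and rad14 alterations (cell cycle control and DNA damage repair) were exposed to compounds. Growth inhibition was measured against vehicle-treated controls.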

Assay [5] is described as follows: NCI Yeast Anticancer Drug Screen. Data for the bub3 strain (AID 167). The settings on record: S. cerevisiae bub3 mutant strain, at 50.0 µM, hits give high values. The procedure, abridged:
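In this screen, a yeast mutant lacking normal mitotic checkpoint function is challenged with compound. Relative growth versus vehicle gives the inhibition value.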

Assay [6] is described as follows: NCI Yeast Anticancer Drug Screen. Data for the mlh1 rad18 strain (AID 175). As to conditions: S. cerevisiae mlh1 rad18 strain growth inhibition; at 50.0 µM; hits give high values. The procedure, abridged: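 Growth inhibition of the yeast strain was measured after compound exposure and expressed relative to vehicle-treated controls. The strain carries defined defects in DNA damage repair.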

Compounds without any hit were thinned out: in the full panel of roughly 79,000, 15% have a hit. Values without a mark were called inactive. Activity calls are given as the source filed them. Cut-off read from the data, not from the text of the source: active = growth inhibition above about 70%; inactive = the rest.

Regarding `Cc1ccc(NC(=O)COc2ccc(Cl)cc2)c(C)c1`, the growth inhibition is 2.9% in assay [1]; 11% in assay [2]; 12.8% in assay [3]; 9.45% in assay [4]; 16.2% in assay [5]; 0.75% in assay [6].
For the compound `O=c1c2ccccc2oc2cc([N+](=O)[O-])cc([N+](=O)[O-])c12`, the growth inhibition in assay [1] was -15.9%; in assay [2], -16.2%; in assay [3] it was -14.4%; in assay [4] it was 38.4%; in assay [5] it was 0.9%; in assay [6], -60.6%.
On to `CC(O)/C=C/c1ccccc1O` (configuration not stated), for which the growth inhibition in assay [1] is 2.05%; in assay [2], 2.85%; in assay [3], -13.9%; in assay [4], -41.5%; in assay [5], -5.65%; in assay [6], -13.6%.
For `O=[N+]([O-])c1ccc(Sc2c3ccccc3nc3ccccc23)cn1`, the growth inhibition in assay [1] was 21.1%; in assay [2], 27.4%; in assay [3], -12.5%; in assay [4] it was 7.65%; in assay [5], -14.8%; in assay [6] it was -18.4%.
For `CC(C)c1ccc(OC(=N)c2ccccc2)cc1`, the growth inhibition in assay [1] is 1.5%; in assay [2], -7.35%; in assay [3], -9.45%; in assay [4] it was -3.95%; in assay [5], 7.85%; in assay [6], 3.6%.
For the compound `O=C(O)c1c2c(cc3c(=O)c4ccccc4[nH]c13)CCCC2`, the growth inhibition is -5.65% in assay [1]; -16.4% in assay [2]; 18.7% in assay [3]; 7.25% in assay [4]; -15.7% in assay [5]; 5.2% in assay [6].
Turning to `CC1(C)N=C(N)N=C(N)N1c1ccc(-c2ccccc2)cc1`, the growth inhibition in assay [1] was 2.95%; in assay [2], 0.9%; in assay [3], 20.5%; in assay [4], -0.75%; in assay [5] it was 32.5%; in assay [6], 19.5%.
Take `Nc1c(S(=O)(=O)O)cc2cc(S(=O)(=O)O)ccc2c1N`: the growth inhibition in assay [1] is 9.9%; in assay [2] it was -12.6%; in assay [3], 6%; in assay [4], -15.7%; in assay [5], 17.8%; in assay [6], 24.9%.
For `CC(=O)[C@H]1CC[C@H]2[C@@H]3CC[C@H]4C[C@@H](OC(c5ccccc5)(c5ccccc5)c5ccccc5)CC[C@]4(C)[C@H]3CC[C@]12C`, the growth inhibition is -3.55% in assay [1]; 11.8% in assay [2]; 0.95% in assay [3]; -3.95% in assay [4]; -5.5% in assay [5]; -17.6% in assay [6].
In the case of `COc1cccc(C(C#N)c2cnc3ccccc3n2)c1` (configuration not stated), the growth inhibition in assay [1] is 27.4%; in assay [2] it was 14.6%; in assay [3], 10.1%; in assay [4], 33.2%; in assay [5], 37.1%; in assay [6], 27.4%.
For the compound `Clc1ccccc1/C=C1\c2ccc(Br)cc2-c2cccc[n+]21`, the growth inhibition in assay [1] was 92.1% (active); in assay [2], 95.8% (active); in assay [3] it was 95.5% (active); in assay [4] it was 91.4% (active); in assay [5] it was 93% (active); in assay [6], 95.7% (active).
As for `Cc1ccc(C(=O)OC2C3(C)CCC(C3)C2(C)C)cc1` (configuration not stated), the growth inhibition in assay [1] was 15.9%; in assay [2], 18.3%; in assay [3], 14.3%; in assay [4], -37.2%; in assay [5] it was 10.2%; in assay [6] it was -0.15%.
Take `O=c1[nH]c2cc([N+](=O)[O-])ccc2nc1/C=C(\O)c1cccc([N+](=O)[O-])c1`: the growth inhibition is 12.3% in assay [1]; -1.35% in assay [2]; 5.25% in assay [3]; -5.15% in assay [4]; -3.1% in assay [5]; 28.6% in assay [6].
Take `CCCCCCNC(C)=O`: the growth inhibition in assay [1] was 13.6%; in assay [2], 5.7%; in assay [3], 11.9%; in assay [4], 5.7%; in assay [5], -5.5%; in assay [6], -0.55%.
As for `COc1ccc(C2C(Cl)C(=O)N2NC(=O)c2ccc(NC(C)=O)cc2)cc1` (configuration not stated), the growth inhibition in assay [1] is -47.9%; in assay [2] it was -20.8%; in assay [3], -49.9%; in assay [4], -9.35%; in assay [5], -50%; in assay [6], -54%.
In the case of `CSCC[C@H]1C(=O)N=C(N)N1C(=O)OCc1ccccc1`, the growth inhibition in assay [1] is -5.7%; in assay [2], 3.85%; in assay [3] it was 3.6%; in assay [4], -9.6%; in assay [5] it was -2.75%; in assay [6] it was 12.8%.
Regarding `CC(N)(Cc1c[nH]c2ccccc12)C(=O)O` (configuration not stated), the growth inhibition in assay [1] was -13.3%; in assay [2], -43.5%; in assay [3], -16.1%; in assay [4] it was -26.9%; in assay [5] it was -15.8%; in assay [6], -19.4%.
On to `c1ccc2c(c1)ccc1c2c[n+](CCCCCCCC[n+]2cc3c4ccccc4ccc3c3ccccc32)c2ccccc12`, for which the growth inhibition is 88.4% (active) in assay [1]; 92.2% (active) in assay [2]; 87.5% (active) in assay [3]; 86.2% (active) in assay [4]; 83.2% (active) in assay [5]; 90.5% (active) in assay [6].
Regarding `O=C(CN1C(=O)c2ccccc2C1=O)OCC1CCCN2CCCCC12` (configuration not stated), the growth inhibition in assay [1] is 16.6%; in assay [2], -3.3%; in assay [3] it was 4.9%; in assay [4] it was -3.55%; in assay [5], -6.25%; in assay [6], -29.4%.
Regarding `CCc1ccc2c(c1)CCC(=O)O2`, the growth inhibition is 0.5% in assay [1]; -15.2% in assay [2]; -4.8% in assay [3]; -23.7% in assay [4]; -13.9% in assay [5]; -7.65% in assay [6].
`CCOC(=O)c1ncn2c1[nH]c(=S)c1ccccc12`: the growth inhibition in assay [1] was -14.8%; in assay [2], -19.1%; in assay [3] it was -11.2%; in assay [4], -0.95%; in assay [5], -17.9%; in assay [6], -2.05%.
For the compound `COC(=O)C1=C(C)N(NC(N)=O)C2(N)N(NC(N)=O)C(C)=C(C(=O)OC)C12C#N` (configuration not stated), the growth inhibition was -23.5% in assay [1]; -11.6% in assay [2]; -44.6% in assay [3]; 5.8% in assay [4]; 2.55% in assay [5]; -16.4% in assay [6].
`COC(=O)C1=C(C(=O)OC)C(C)(C)N=N1`: the growth inhibition in assay [1] was 14.2%; in assay [2], 6.65%; in assay [3], 12.7%; in assay [4], -1.65%; in assay [5] it was 16.1%; in assay [6] it was 3.45%.
In the case of `N#CC(NCc1cccc(CNC(C#N)c2ccccc2)c1)c1ccccc1` (configuration not stated), the growth inhibition in assay [1] was -4.8%; in assay [2], 8.4%; in assay [3], -28.1%; in assay [4] it was -16.4%; in assay [5], -28.7%; in assay [6] it was -19.8%.
In the case of `COC(C(=O)C(O)C(C)O)C1CC2C=C3C=C(OC4CC(OC5CC(O)C(OC)C(C)O5)C(OC(C)=O)C(C)O4)C(C)C(=O)C3=C(O)C2=C(O)C1OC1CC(OC2CC(OC3CC(C)(O)C(OC(=O)C(C)C)C(C)O3)C(O)C(C)O2)C(O)C(C)O1` (configuration not stated), the growth inhibition in assay [1] is 51%; in assay [2], 50.7%; in assay [3] it was 38.5%; in assay [4] it was 81.9% (active); in assay [5] it was 26.4%; in assay [6], 45.8%.
Regarding `CCCC(C)c1ccc(OCc2ccc(C)cc2)cc1` (configuration not stated), the growth inhibition was 1.6% in assay [1]; -4.25% in assay [2]; -18.1% in assay [3]; 13.8% in assay [4]; -1.05% in assay [5]; -4.9% in assay [6].
`NC(=O)c1cn[nH]c1N`: the growth inhibition in assay [1] is 4.05%; in assay [2], 6.2%; in assay [3], 14.2%; in assay [4], -29.6%; in assay [5], -3.4%; in assay [6], 0.55%.
Consider `CN(C)C(=O)CCCCC(=O)N(C)C`, for which the growth inhibition in assay [1] was 16.5%; in assay [2], -5.2%; in assay [3] it was 1.45%; in assay [4], -14.7%; in assay [5], 5.65%; in assay [6] it was -22.2%.
In the case of `CCOC(=O)CC1CCC(CCCCC2CCC(CC(=O)OCC)CC2)CC1` (configuration not stated), the growth inhibition was 76% (active) in assay [1]; 44.5% in assay [2]; 80% (active) in assay [3]; 57.4% in assay [4]; 22.2% in assay [5]; 45.2% in assay [6].
For `CC(=O)OCCS(=O)Cc1ccccc1` (configuration not stated), the growth inhibition in assay [1] was -36.9%; in assay [2], -16.5%; in assay [3], -9.05%; in assay [4] it was -41.4%; in assay [5], 3.6%; in assay [6], 3.15%.
As for `CCOC(=O)c1cccc(N)c1`, the growth inhibition in assay [1] is -9.6%; in assay [2], -22.2%; in assay [3], -25%; in assay [4] it was -6.35%; in assay [5], -12.5%; in assay [6], -6.8%.
As for `COC(=O)c1cc(CC2Cc3cc4c(cc3C2)CCC4)cc2c1CCC2`, the growth inhibition is -16.7% in assay [1]; -8.85% in assay [2]; -29.1% in assay [3]; 15.3% in assay [4]; 0.7% in assay [5]; -1.25% in assay [6].
For `C/C=C/c1ccc(OCC)c(OC)c1`, the growth inhibition is 24.4% in assay [1]; 6.25% in assay [2]; 12.3% in assay [3]; -8.8% in assay [4]; -17.2% in assay [5]; 16.3% in assay [6].
For the compound `CC(CS)CS`, the growth inhibition in assay [1] is 6.85%; in assay [2], -0.5%; in assay [3], 6.95%; in assay [4], -8.75%; in assay [5] it was -0.8%; in assay [6], 37%.
For the compound `COc1n[nH]c(N)n1`, the growth inhibition was 8.3% in assay [1]; 12.8% in assay [2]; 3.8% in assay [3]; 22.8% in assay [4]; 25.6% in assay [5]; 20.2% in assay [6].
In the case of `O=c1c2ccccc2[nH]c2ccc(Cl)cc12`, the growth inhibition in assay [1] is 47.6%; in assay [2], 13.9%; in assay [3], 24.9%; in assay [4] it was 21.6%; in assay [5] it was -9.65%; in assay [6] it was 61.1%.
As for `O=C1C2CSCN2C(=O)C2CSCN12` (configuration not stated), the growth inhibition in assay [1] was 5%; in assay [2], 4.45%; in assay [3], 5.7%; in assay [4] it was 12.1%; in assay [5], 8.8%; in assay [6], 4.5%.
